Among the data in PubChem BioAssay are z-score and composite z-score values, retold here.

Calls of active or inactive are those of the source. Unless noted, how the calls were made is not given here.

Test [1] is described as follows: resazurin metabolic signal in HepG2 cells – cell-based, resazurin fluorescence, 24 h, PK04 Diversity Set, profiling panel (AID 1172). To be noted: HepG2 viability, higher = more signal. In general terms: Resazurin is reduced to fluorescent resorufin, in cell work by metabolically active cells.
The nature of test [2]: budding yeast growth changes without added modifier – OD600, strain BY4716, 24 h, basal condition, primary screen (AID 1173). To be noted: S. cerevisiae BY4716 growth, OD600, 24 h; higher = more signal, called active from +8 up or from −8 down.
The nature of test [3]: viability profiling in MM1S myeloma cells – cell-based, resazurin fluorescence, basal, 24 h, PK04 Diversity Set, profiling panel (AID 1174).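 Further: MM1S multiple myeloma cell line.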 To be noted: higher = more signal, called active from +8 up or from −8 down.
In test [4] the target is Dihydroorotate dehydrogenase (quinone), mitochondrial (Plasmodium falciparum (isolate 3D7)) (UniProt Q08210). Kind of test: inhibition of P. falciparum DHODH – biochemical, C-terminal His tag, absorbance 600 nm, primary screen (AID 1175).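 Further: recombinant parasite enzyme with a five histidine tag at its C terminus.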 To be noted: PfDHODH enzyme, DCIP absorbance 600 nm; higher = more signal, called active from +8 up or from −8 down.
Sequence of Dihydroorotate dehydrogenase (quinone), mitochondrial (Plasmodium falciparum (isolate 3D7)) (Q08210 whole entry, looked up): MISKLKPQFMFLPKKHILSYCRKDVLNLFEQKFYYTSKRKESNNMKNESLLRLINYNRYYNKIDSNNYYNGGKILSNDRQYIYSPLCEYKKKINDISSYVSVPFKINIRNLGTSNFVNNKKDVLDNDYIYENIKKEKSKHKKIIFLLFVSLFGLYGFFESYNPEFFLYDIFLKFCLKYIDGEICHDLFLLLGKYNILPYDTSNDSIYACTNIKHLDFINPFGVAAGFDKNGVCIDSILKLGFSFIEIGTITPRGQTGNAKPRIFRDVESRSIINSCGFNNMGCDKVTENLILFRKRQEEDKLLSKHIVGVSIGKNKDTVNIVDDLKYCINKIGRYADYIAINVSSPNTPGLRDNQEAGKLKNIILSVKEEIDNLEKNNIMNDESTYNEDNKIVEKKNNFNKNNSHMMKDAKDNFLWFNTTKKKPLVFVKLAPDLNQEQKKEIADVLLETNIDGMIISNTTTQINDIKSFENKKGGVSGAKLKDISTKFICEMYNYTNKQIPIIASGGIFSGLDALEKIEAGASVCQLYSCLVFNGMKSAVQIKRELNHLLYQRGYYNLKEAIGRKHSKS
Test [5] is described as follows: inhibition of PAO1 biofilm formation – strain PAO1, LB-PBS medium, absorbance 600 nm, primary screen (AID 1176). As to conditions: P. aeruginosa PAO1 growth/biofilm, A600, 12 h; higher = more signal.
A short description of test [6]: growth modulation of vineyard yeast isolate – strain RM11-1a, OD600, basal, 24 h, primary screen (AID 1177).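 Further: cultures grown under basal conditions with no added stressor.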 To be noted: S. cerevisiae RM11-1a growth, OD600, 24 h; higher = more signal, called active from +8 up or from −8 down.
The nature of test [7]: growth of efflux-deficient E. coli DRC39 – strain DRC39, OD650, 24 h, E. coli filamentation inducers, primary screen (AID 1178).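 Further: growth measured as culture turbidity by optical density at 650 nm.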 As to conditions: E. coli DRC39 acrAB, higher = more signal, called active from +8 up or from −8 down.
A short description of test [8]: growth of efflux-deficient E. coli DRC39 – strain DRC39, OD650, 48 h, E. coli filamentation inducers, primary screen (AID 1179).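 Further: screen aims at cell division blockers that make cells filament.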 As to conditions: E. coli DRC39 delta-acrAB growth, higher = more signal, called active from +8 up or from −8 down.
Test [9] in a line: viability profiling in RPMI8226 myeloma cells – cell-based, resazurin fluorescence, basal, 24 h, PK04 Diversity Set, profiling panel (AID 1180).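 Further: RPMI8826 multiple myeloma cell line at 5000 cells per well.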 As to conditions: higher = more signal.
The target of test [10] is E3 ubiquitin-protein ligase XIAP (Homo sapiens) (UniProt P98170). The test is described as follows: small molecules binding XIAP protein – biophysical, small-molecule microarray, fluorescence 635 nm, primary screen (AID 1181).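 Further: score merges 667 nm emission and signal to noise over triplicate slides.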 As to conditions: higher = more signal.
Sequence of E3 ubiquitin-protein ligase XIAP (Homo sapiens) (P98170 whole entry, looked up, the tested form may be a part): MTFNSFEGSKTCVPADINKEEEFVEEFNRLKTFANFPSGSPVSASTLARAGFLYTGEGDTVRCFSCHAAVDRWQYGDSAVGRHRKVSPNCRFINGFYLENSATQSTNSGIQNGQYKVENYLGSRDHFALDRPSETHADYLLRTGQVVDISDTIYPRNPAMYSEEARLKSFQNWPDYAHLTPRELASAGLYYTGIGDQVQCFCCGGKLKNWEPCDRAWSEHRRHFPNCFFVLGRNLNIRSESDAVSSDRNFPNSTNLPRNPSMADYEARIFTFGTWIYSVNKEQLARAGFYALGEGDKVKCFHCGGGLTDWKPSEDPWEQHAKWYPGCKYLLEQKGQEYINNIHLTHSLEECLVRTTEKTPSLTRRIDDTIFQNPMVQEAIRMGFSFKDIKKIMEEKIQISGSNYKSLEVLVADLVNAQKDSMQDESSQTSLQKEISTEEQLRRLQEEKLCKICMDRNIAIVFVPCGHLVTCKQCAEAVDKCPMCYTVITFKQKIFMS
In test [11] the test system is XIP peptide (Xip251-270) binding. Kind of test: XIP fragment 251-270 binding compounds – biochemical, small-molecule microarray, fluorescence 635/667 nm, 0.1 µg/mL protein, primary screen (AID 1182). To be noted: fluorescent protein binding, 635 nm, higher = more signal, called active from +8 up or from −8 down.
The test system of another test is XIP peptide (Xip251-270). The test is described as follows: compounds binding XIP fragment 251-270 – biochemical, small-molecule microarray, fluorescence 635/667 nm, 0.5 µg/mL protein, primary screen (AID 1183). To be noted: fluorescence 635 nm, higher = more signal.
The nature of test [12]: blood-stage malaria parasite viability loss – strain 3D7, DAPI fluorescence, 100 nL, primary screen (AID 1184).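 Further: parasites grown inside human red blood cells in medium with human serum.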 As to conditions: P. falciparum 3D7 growth, 3 d, higher = more signal.
In test [13] the target is Homeobox protein Hox-A13 (Mus musculus) (UniProt Q62424). The test is described as follows: disruptors of Hoxa13 oligonucleotide interaction – biochemical, fluorescence polarization, labeled oligonucleotide, primary screen (AID 1185). To be noted: Hoxa13:DNA binding, 15 min, higher = more signal, called active from +8 up or from −8 down. (In general: In fluorescence polarisation assays a small probe gives low polarisation when free and higher when bound to something large.)
Sequence of Homeobox protein Hox-A13 (Mus musculus) (Q62424 whole entry, looked up): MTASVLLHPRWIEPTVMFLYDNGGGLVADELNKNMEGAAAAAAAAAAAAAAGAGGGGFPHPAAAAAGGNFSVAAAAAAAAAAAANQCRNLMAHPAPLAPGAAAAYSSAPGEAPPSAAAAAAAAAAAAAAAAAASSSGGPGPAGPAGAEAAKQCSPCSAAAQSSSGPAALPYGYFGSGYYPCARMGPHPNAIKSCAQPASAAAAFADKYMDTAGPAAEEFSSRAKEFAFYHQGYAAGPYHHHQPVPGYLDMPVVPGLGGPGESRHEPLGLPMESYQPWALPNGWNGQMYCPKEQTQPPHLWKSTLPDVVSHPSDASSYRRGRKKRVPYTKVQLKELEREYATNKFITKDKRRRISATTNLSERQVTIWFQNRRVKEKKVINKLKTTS

Test [14] in a line: blockers of DNA damage checkpoint Chk1 activation – imaging, HeLa, hydroxyurea, phospho-Chk1 antibody, percent positive cells, primary screen (AID 1186). As to conditions: hydroxyurea-induced phospho-Chk1 immunofluorescence imaging, higher = more signal.
A short description of test [15]: blockers of DNA damage checkpoint Chk1 activation – imaging, HeLa, hydroxyurea, phospho-Chk1 nuclear intensity, primary screen (AID 1187). To be noted: hydroxyurea-induced phospho-Chk1 immunofluorescence imaging, higher = more signal.

`CC(C)NC(=O)[C@@H]1c2ccccc2C(=O)N(Cc2ccccc2C(F)(F)F)[C@H]1c1ccc(CO)cc1`: the z-score in test [1] is 0.994; in test [2], -0.249 (inactive); in [3], 0.711 (inactive); in test [5], 0.441 (inactive); in test [6], -0.227 (inactive); in test [7] it was 0.296 (inactive). For the same compound, the z-score in [8] was 0.0644 (inactive); in test [9] it was 0.616; in test [12], -0.276; in test [13] it was -3.17 (inactive); in test [14] it was 0.41 (inactive); in test [15], 0.405 (inactive). Moreover, the composite z-score is 0.0482 (inactive) in [4], -0.135 in [10], 0.483 (inactive) in test [11] and 0.78 in the test with XIP peptide (Xip251-270).
On to `Cc1ccc(S[C@]2(C(=O)NCC(F)(F)F)CC(=O)N(Cc3ccccc3C(F)(F)F)[C@@H]2c2ccc(CO)cc2)cc1`, for which the z-score in [1] was -0.12; in [2], 0.0386 (inactive); in test [3], -0.383 (inactive); in test [5] it was 0.568 (inactive); in test [6] it was -0.404 (inactive); in test [7], 0.334 (inactive). The z-score in test [8] was 0.2 (inactive); in test [9], -0.754; in test [12] it was 0.186; in test [13] it was -1.74 (inactive); in test [14], 0.145 (inactive); in test [15], 0.518 (inactive). The composite z-score was -0.631 (inactive) in test [4], 0.0256 in test [10], 0.859 (inactive) in [11] and 0.843 in the test with XIP peptide (Xip251-270).
As for `CN(C)CCCNC(=O)[C@@]1(C)c2ccccc2C(=O)N(Cc2ccc(OC(F)(F)F)cc2)[C@H]1c1ccc(CO)cc1`, the z-score in test [1] was -0.732; in test [2], -1.69 (inactive); in test [3], -1.18 (inactive); in test [5], 0.236 (inactive); in test [6], -0.164 (inactive); in [7], 0.967 (inactive). The z-score in [8] is -1.26 (inactive); in test [9], 0.415; in test [12], -1.94; in test [13], -1.98 (inactive); in test [14] it was 0.395 (inactive); in [15] it was 0.0436 (inactive). Besides, the composite z-score was -0.397 (inactive) in test [4], -0.156 in [10], 0.784 (inactive) in test [11] and 0.778 in the test with XIP peptide (Xip251-270).
Turning to `COc1ccc([Si](C)(C)[C@H]2[C@H](CC(=O)N3Cc4ccccc4C[C@H]3CO)O[C@@]3(C(=O)N(C)c4ccccc43)[C@@H]2C)cc1`, the z-score in test [1] was -0.894; in test [2] it was -3.38 (inactive); in [3] it was -1.97 (inactive); in [5] it was -0.695 (inactive); in test [6] it was 0.0745 (inactive); in [7], -1.44 (inactive). For the same compound, the z-score in test [8] was -1.38 (inactive); in test [9], -2.06; in test [12], -2.63; in test [13], -5.59 (inactive); in test [14], 0.227 (inactive); in test [15], 0.169 (inactive). Moreover, the composite z-score in [4] is -1.45 (inactive); in test [10], 0.119; in [11] it was 0.958 (inactive); with XIP peptide (Xip251-270), 0.808.
Turning to `O=C1O[C@@H](c2ccccc2)[C@@H](c2ccccc2)N2[C@@H](c3ccc(OCCO)cc3)[C@]3(C(=O)Nc4ccc(C#CCCO)cc43)[C@@H](C(=O)O)[C@H]12`, the z-score in test [1] is -0.0464; in test [2], -0.718 (inactive); in test [3] it was 0.314 (inactive); in [5], 0.185 (inactive); in test [6], 0.575 (inactive); in [7], 0.932 (inactive). Besides, the z-score is 0.91 (inactive) in test [8]; 0.104 in test [9]; 0.612 in test [12]; -5.86 (inactive) in test [13]; -0.368 (inactive) in test [14]; -0.451 (inactive) in test [15]. In addition, the composite z-score was -1.25 (inactive) in [4], 0.104 in test [10], 0.901 (inactive) in [11] and 0.443 in the test with XIP peptide (Xip251-270).
With `CC(C)C(CO)N1C(=O)[C@@H]2C3C(=O)OCCC/C=C\[C@H]3OC23C=CCN(Cc2ccccc2)C(=O)[C@@H]13` (stereo partly drawn), the z-score in test [1] is 0.49; in test [2] it was -0.612 (inactive); in [3] it was 0.607 (inactive); in [5] it was -1.03 (inactive); in [6] it was -0.0566 (inactive); in test [7], 1.15 (inactive). Moreover, the z-score in test [8] is 0.755 (inactive); in [9], 1.14; in test [12], 0.359; in [13], -5.12 (inactive); in test [14], -0.932 (inactive); in [15], -0.842 (inactive). Further, the composite z-score in [4] was -0.479 (inactive); in test [10] it was -0.166; in [11], 1.22 (inactive); with XIP peptide (Xip251-270), -0.209.
Regarding `C=CCOC(=O)[C@@H]1[C@H]2C(=O)O[C@H](c3ccccc3)[C@H](c3ccccc3)N2[C@H](c2ccc(OCCOC(=O)[C@H]3C[C@H]4C(=O)N5CCC[C@H]5C(=O)N4[C@H]3c3cccc(OCCO)c3)cc2)[C@@]12C(=O)Nc1ccc(I)cc12`, the z-score in test [1] is 0.0829; in [2], 2.04 (inactive); in test [3] it was -0.273 (inactive); in [5], 3.81 (inactive); in test [6], 1.89 (inactive); in test [7] it was -0.0055 (inactive). Also, the z-score in test [8] was -0.365 (inactive); in test [9], -0.166; in [12], -0.441; in [13] it was 0.634 (inactive); in test [14], -0.479 (inactive); in test [15], -0.434 (inactive). Also, the composite z-score in test [4] was 0.0219 (inactive); in test [10] it was 0.0003; in test [11], 0.781 (inactive); in the test on XIP peptide (Xip251-270), 0.875.
For the compound `O=C1O[C@H](c2ccccc2)[C@H](c2ccccc2)N2[C@H]1[C@@H](C(=O)O)[C@]1(C(=O)Nc3ccc(C#CCCO)cc31)[C@H]2c1ccc(OCCO)cc1`, the z-score in test [1] was 0.174; in [2], -0.829 (inactive); in [3], 0.686 (inactive); in test [5], 0.967 (inactive); in [6] it was 0.159 (inactive); in [7] it was 0.312 (inactive). The z-score was 0.471 (inactive) in test [8]; 0.68 in [9]; -0.481 in test [12]; -5.39 (inactive) in [13]; -0.255 (inactive) in test [14]; -0.132 (inactive) in test [15]. In addition, the composite z-score was -1.01 (inactive) in test [4], -0.177 in test [10], 0.671 (inactive) in test [11] and 0.856 in the test with XIP peptide (Xip251-270).
